Experimental data as given in PubChem BioAssay (NCI).
This is part of a sample that, as a whole, favours compounds with a hit. Of some 83,000 tested, about 20% had one in any assay.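 Note: values are percent growth. 100 is the growth of untreated cells, values between 100 and 0 indicate rising inhibition; between -100 and 0 indicates cell death.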 Unmarked numbers belong to inactive results. Activity calls are given as the source filed them. How the source made its calls: active means growth percent below 10; inactive means the rest.

Tests used:
Assay in all cases: NCI-60 one-dose screen, 48 h (100 = growth as untreated, 0 = no growth, -100 = all killed)
Conditions in all cases: 10 µM
EKVX NSCLC = test system: EKVX NSCLC
SN12C renal = test system: SN12C renal
UO-31 renal = test system: UO-31 renal
TK-10 renal = test system: TK-10 renal
ACHN renal = test system: ACHN renal
A498 renal = test system: A498 renal
CCRF-CEM leukemia = test system: CCRF-CEM leukemia
MOLT-4 leukemia = test system: MOLT-4 leukemia
SR leukemia = test system: SR leukemia
RPMI-8226 leukemia = test system: RPMI-8226 leukemia
OVCAR-8 ovarian = test system: OVCAR-8 ovarian
OVCAR-5 ovarian = test system: OVCAR-5 ovarian
OVCAR-4 ovarian = test system: OVCAR-4 ovarian
SK-OV-3 ovarian = test system: SK-OV-3 ovarian
IGROV1 ovarian = test system: IGROV1 ovarian
OVCAR-3 ovarian = test system: OVCAR-3 ovarian
HS 578T breast = test system: HS 578T breast
NCI/ADR-RES ovarian = test system: NCI/ADR-RES ovarian
T-47D breast = test system: T-47D breast
CAKI-1 renal = test system: CAKI-1 renal

SMILES | growth (EKVX NSCLC) | growth (SN12C renal) | growth (UO-31 renal) | growth (TK-10 renal) | growth (ACHN renal) | growth (A498 renal) | growth (CCRF-CEM leukemia) | growth (MOLT-4 leukemia) | growth (SR leukemia) | growth (RPMI-8226 leukemia) | growth (OVCAR-8 ovarian) | growth (OVCAR-5 ovarian) | growth (OVCAR-4 ovarian) | growth (SK-OV-3 ovarian) | growth (IGROV1 ovarian) | growth (OVCAR-3 ovarian) | growth (HS 578T breast) | growth (NCI/ADR-RES ovarian) | growth (T-47D breast) | growth (CAKI-1 renal)
Nc1nc(Nc2ccccc2)n[nH]1 | 95.8% | 101% | 82.3% | 101% | 89.7% | 108% | 97.7% | 106% | 102% | 97% | 98.1% | 103% | 103% | 104% | 97.7% | 119% | 119% | 96.6% | 91.7% | 
Cc1ccc(NC(=O)Nc2c(Cl)cccc2Cl)cn1 | 58.8% | 105% | 72.1% | 128% | 95.5% | 106% | 69.5% | 86.9% | 59.1% | 62.9% | 111% |  | 135% | 116% | 85.9% | 106% | 97.8% | 105% | 96.8% | 
S=c1[nH]ccn1-c1c(Cl)cccc1Cl | 103% | 92.6% | 91% | 112% | 101% | 116% | 76.7% | 106% | 104% | 89% | 103% | 107% | 97.1% | 102% |  | 111% |  | 102% |  | 
Cc1cc(N(CCCNc2ccnc3cc(Cl)ccc23)Cc2ccc3c(c2)OCO3)nc(N2CCCCC2)n1 | 2.19% (active) | 23.4% | -61.9% (active) | -35.3% (active) | -37.7% (active) | -18.8% (active) | -5.28% (active) | -27.1% (active) | -41.7% (active) | -49.5% (active) | -11.2% (active) | 4.69% (active) | -9.93% (active) | 31.3% | -51.1% (active) | -71.8% (active) | -32.4% (active) | 7.45% (active) | -37.3% (active) | 
COc1ccccc1/C=C/C(=O)c1ccccc1 | 98.6% | 91.6% | 60.1% | 104% | 84.2% | 108% | 29% | 46% | 10.5% | -36.2% (active) | 61.8% | 105% | 70.2% | 118% | 28.8% | 59.9% | 73.9% | 86.7% | 94.8% | 
COC(=O)C1(C)Cc2cc(OC(C)=O)c(OC(C)=O)cc2N1 (centres undefined) | 92.2% | 88.8% | 32.3% | 87.9% | 27.3% | 92.8% | 24.1% | 56.6% | 1.05% (active) | 23.6% | 85.2% | 118% | 57.8% | 98.4% | 27.1% | 67.2% | 88.7% | 80.6% | 42.6% | 
Cc1cccc(NC2=C(C#N)C(=O)NC3(CCCC3)S2)c1 | 106% | 97.3% | 93.8% | 107% | 98.2% | 96.9% | 90.2% | 98.4% | 94.9% | 90% | 100% | 103% | 103% | 103% | 168% | 116% | 103% | 100% |  | 
CCN(CCCCCCN1CC(=O)N(CCCCCCN(CC)Cc2ccccc2OC)CC1=O)Cc1ccccc1OC | 72.9% | 93.9% | 91.9% | 87.6% | 110% |  |  | 42.7% | 39.3% | 30.3% | 86.7% | 68.9% | 77.1% | 102% | 61.1% | 59.5% |  | 70.9% | 90.8% | 90.3%
Cc1cc(N(CCCNc2ccnc3cc(Cl)ccc23)Cc2ccc3c(c2)OCO3)nc(N2CCOCC2)n1 | 66.5% | 44.7% | 3.36% (active) | 13.9% | 14.3% | 54.1% | -8.38% (active) | -15.9% (active) | -27.7% (active) | -29.6% (active) | 31.7% | 77.4% | 23.1% | 90.5% | 10.9% | -6.27% (active) | 34.3% | 46.9% | 0.442% (active) | 
